Pol beta inh = inhibitors of human DNA polymerase beta; P06746; Pol beta primer extension/strand displacement, fluorescence kinetic; Potency, µM (series often up to 114 µM), for inactives: top-dose activity change, negative = inhibition, hits mostly inhibitors; 340,000 tested, 1.3% active; AID 485314; further: potency means the concentration at half of the fitted maximal effect; on the % scale 0 is the no-effect control and ±100 the full control effect
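Reaction started by 50 nM substrate onto compound-treated Pol beta (10 nM, 15 min preincubation, room temperature); plates read at 0 min and 10 min. Normalized concentration-effect data fitted by four-parameter Hill equation.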
Pol iota inh = DNA polymerase iota (human) inhibition | Pol iota fluorescent replication assay, 10 min | Potency, µM (series often up to 115 µM), without a hit: at the top dose activity, negative = inhibition, most hits filed as inhibitors | 390,000 tested, 1% active; further: potency means the concentration at half of the fitted maximal effect
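Pol iota at 10 nM preincubated 15 min with compounds at room temperature; reaction started with fluorescent substrate, 50 nM final. Fluorescence read kinetically at 0 and 10 min; buffer-only wells as negative control.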
Pol kappa inh = DNA polymerase kappa (human) inhibition | purified Pol kappa, fluorescent DNA synthesis assay, 10 min | Potency, µM (highest dose often 107 µM), for inactives: at the top dose activity, negative = inhibition, usual class: inhibitors | Q9UBT6 | AID 588579 | 400,000 tested, 0.53% active; further: potency means the concentration at half of the fitted maximal effect; on the % scale 0 is the no-effect control and ±100 the full control effect
Target sequence (Q9UBT6 whole entry, looked up): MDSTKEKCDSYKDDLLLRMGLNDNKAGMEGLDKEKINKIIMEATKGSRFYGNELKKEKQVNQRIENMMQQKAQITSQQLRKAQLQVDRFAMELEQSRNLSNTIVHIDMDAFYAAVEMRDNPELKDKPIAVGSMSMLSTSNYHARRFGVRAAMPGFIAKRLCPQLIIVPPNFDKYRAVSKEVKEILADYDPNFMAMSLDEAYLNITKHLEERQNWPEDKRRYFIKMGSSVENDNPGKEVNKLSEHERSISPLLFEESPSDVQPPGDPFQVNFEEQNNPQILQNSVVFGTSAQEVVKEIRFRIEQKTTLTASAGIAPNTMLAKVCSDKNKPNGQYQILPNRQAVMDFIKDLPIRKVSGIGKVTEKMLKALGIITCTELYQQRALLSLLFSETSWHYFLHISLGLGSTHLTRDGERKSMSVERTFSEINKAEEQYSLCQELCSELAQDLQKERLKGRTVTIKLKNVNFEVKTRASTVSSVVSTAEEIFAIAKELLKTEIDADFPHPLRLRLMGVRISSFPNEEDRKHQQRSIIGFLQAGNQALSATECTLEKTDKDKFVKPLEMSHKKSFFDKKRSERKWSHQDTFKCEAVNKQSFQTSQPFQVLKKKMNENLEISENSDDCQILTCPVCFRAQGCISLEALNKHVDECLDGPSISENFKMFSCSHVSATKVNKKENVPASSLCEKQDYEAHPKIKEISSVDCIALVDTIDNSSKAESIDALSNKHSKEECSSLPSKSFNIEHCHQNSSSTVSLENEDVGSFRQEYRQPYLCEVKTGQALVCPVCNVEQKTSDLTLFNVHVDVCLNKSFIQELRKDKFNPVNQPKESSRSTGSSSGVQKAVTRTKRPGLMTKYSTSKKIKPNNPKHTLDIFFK
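Here, compound and 10 nM enzyme are combined for 15 min at room temperature; adding 50 nM substrate (final) starts DNA synthesis, tracked by fluorescence at 0 and 10 min against buffer-only wells.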
PI5P4K alpha inh = inhibitors of human PI5P4K alpha. P48426. 330,000 tested, 1.2% active. PI5P4Kalpha enzyme, ADP-Glo luminescence, 60 min; active compounds read low. max response, %; active means max response of -50% or lower; inconclusive means between -30% and -50%; inactive means -30% or higher; further: value at the top dose of about 77 µM; on the % scale 0 is the no-effect control and ±100 the full control effect
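Quantitative HTS of the MLSMR library against PI5P4Kalpha with substrate. ATP added last at 5 microM final; room temperature, 60 minutes. Remaining ATP depleted, ADP converted and read as luminescence.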
ALOX12 inh = blocks human arachidonate 12S-lipoxygenase. 580,000 tested, 1.1% active. P18054. Potency, µM (top dose mostly 108 µM), for the others: at the top dose activity change, negative = inhibition, hits mostly inhibitors. purified 12hLO, xylenol orange hydroperoxide absorbance; further: potency means the concentration at half of the fitted maximal effect; on the % scale 0 is the no-effect control and ±100 the full control effect
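Purified human 12hLO (150 nM final) in 25 mM Hepes, 0.01% Triton X-100, pH 7.0 was preincubated 15 min at room temperature with compound. Then 40 uM arachidonic acid was added, 30 min. Hydroperoxide was read by Fe-XO absorbance ratio 573/405 nm.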
POLH inh = DNA polymerase eta (human) inhibition | recombinant Pol eta, fluorescent DNA replication assay | AID 588591 | 390,000 tested, 1.2% active | Potency, µM (titrated, usually from 114 µM), without a hit: top-dose activity change, negative = inhibition, usual class: inhibitors; further: potency means the concentration at half of the fitted maximal effect; on the % scale 0 is the no-effect control and ±100 the full control effect
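Pol eta at 10 nM preincubated with compounds 15 min at room temperature; reaction started with fluorescent substrate (50 nM final) and read kinetically at 0 and 10 min.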
* = called active by the depositor; ! = not confirmed by another sample; [ ] = another dose, or the depositor's remark. An excerpt weighted towards active compounds, which were near 2.9% of everything screened. Unless noted, the call rests on the fitted dose curve; in most records, active means well fitted inhibition curve with a large enough effect; inconclusive means small, poorly fitted or top-dose-only effect, or another doubt; inactive means no such curve, though single readings can be large or run the other way.

Screening CC1CC2=C(NC(=S)NC2c2cccc(F)c2)/C(=C/c2cccc(F)c2)C1 (configuration not stated) returned Pol beta inh -1%, Pol iota inh 100%, Pol kappa inh -20%, PI5P4K alpha inh 8, ALOX12 inh 28µM* and POLH inh -7%.
`NNCCc1ccccc1` gave Pol beta inh -1%[57.1 µM], Pol iota inh -12%[58.9 µM], Pol kappa inh 6%[60.1 µM], PI5P4K alpha inh 2, ALOX12 inh 5.4µM*! and POLH inh -2%[57.1 µM].
`Cc1ccc(C(=O)c2cc(O)c(O)c([N+](=O)[O-])c2)cc1` gave ALOX12 inh 0.054µM*.
Screening CCOc1ccccc1NC(=O)c1cc(-c2ccco2)nc2ccccc12 returned ALOX12 inh 11µM*.
`CCc1nnc(NS(=O)(=O)c2ccc(NC(=O)c3ccccc3)cc2)s1` gave Pol beta inh -5%, Pol iota inh 15%, Pol kappa inh -6%, PI5P4K alpha inh 1, ALOX12 inh 2% and POLH inh -3%.
For O=c1cc(CN2CCN(c3ccc(O)cc3)CC2)nc2scc(-c3ccccc3)n12 the results were Pol beta inh 11µM*, Pol iota inh inconclusive, Pol kappa inh -20%, PI5P4K alpha inh inconclusive, ALOX12 inh inconclusive and POLH inh -18%.
CC(C)OCc1ccccc1CNS(=O)(=O)c1ccc(F)c(F)c1 was read as ALOX12 inh 5%.
COc1cc(/C=N/Nc2nc3ccccc3s2)cc([N+](=O)[O-])c1O was read as Pol beta inh 22µM*, Pol iota inh -8%, Pol kappa inh -6%, PI5P4K alpha inh -51*, ALOX12 inh 0% and POLH inh 56µM*.
Screening CCC1=C(c2ccc(C)cc2)S(=O)(=O)N=C1N1CCC(C(=O)Nc2ccc(OC)c(OC)c2)CC1 returned ALOX12 inh -21%.
For COc1ccc(C[C@H](NC(=O)C2=C[C@@H](NS(=O)(=O)c3cccc(C(F)(F)F)c3)[C@@H](O)[C@H](O)C2)C(N)=O)cc1 the results were ALOX12 inh 4%.
For CCC(C)C(=O)Nc1ccc(N2CCCCC2)c2ccncc12 (configuration not stated) the results were ALOX12 inh 7%.
`COc1ccc(-c2c(-c3ccc(OCCN4CCC(C(N)=O)CC4)cc3O)n[nH]c2C)cc1` gave ALOX12 inh -7%.
For Cn1ccc(=S)c2ccccc21 the results were Pol beta inh -7%, Pol iota inh 17%, Pol kappa inh 3%, PI5P4K alpha inh -73*, ALOX12 inh 0% and POLH inh 6%.
Screening Cc1ccc(CNc2ccc3cc(S(=O)(=O)N4CCCCC4)ccc3n2)cc1 returned Pol beta inh 1%, Pol iota inh -11%, Pol kappa inh 0%, ALOX12 inh -4% and POLH inh -10%.
For O=Cc1ccc(C(=O)OCC(=O)NCc2ccco2)cc1 the results were Pol iota inh 23%, Pol kappa inh -10%, PI5P4K alpha inh -53*, ALOX12 inh -23% and POLH inh inconclusive.
`C[C@@H](NC(=O)c1[nH]cnc1C(=O)Nc1ccc(Cl)cc1)c1ccccc1` gave Pol iota inh -10%, Pol kappa inh -8%, PI5P4K alpha inh 41, ALOX12 inh inconclusive and POLH inh -13%.
COc1ccc(-c2n[nH]c(=S)n2-c2ccc(C)cc2)cc1 was read as Pol beta inh 35%, Pol iota inh -24%, Pol kappa inh -5%, PI5P4K alpha inh -5, ALOX12 inh 18µM* and POLH inh -19%.
Screening CSc1nc(NCc2ccco2)c2c3c(sc2n1)CN(C)CC3 returned Pol beta inh 40µM*.
For Cc1nc2ccc(NC(=O)N3CCOCC3)cc2nc1C the results were Pol beta inh 0%, Pol iota inh 31%, Pol kappa inh -4%, PI5P4K alpha inh 2, ALOX12 inh -6% and POLH inh -9%.
Cc1ccc2nc(CO[C@H]3CN(Cc4ccccc4)C[C@H]3F)[nH]c2c1 was read as ALOX12 inh 85%[176 µM].
For N#Cc1ccc(NC(=O)COC(=O)c2nc(-c3ccccc3)n(-c3ccccc3)n2)cc1 the results were ALOX12 inh -52%.
For Cc1ccc(Oc2ccc(S(=O)(=O)N3CCCC3)cn2)c(Br)c1 the results were ALOX12 inh 20%.
Screening O=C1c2cc(N3CCOCC3)nc(-c3ccc(F)cc3)c2CN1CC1CC1 returned ALOX12 inh 32µM*.
COc1ccccc1CNCc1cc(OC)c(OC)c(OC)c1 was read as Pol beta inh 2%, Pol iota inh 35%, Pol kappa inh -7%, PI5P4K alpha inh 0, ALOX12 inh -44% and POLH inh -4%.
For Cc1cc2c(=Cc3ccc(N(C)C)cc3)c3ccccc3n2[n+]1C the results were Pol iota inh 79µM*, Pol kappa inh inconclusive, PI5P4K alpha inh -21, ALOX12 inh -57% and POLH inh inconclusive.
Screening CN(C)c1cccc(C(=O)N2CCC3(CC2)NC(=O)N(c2cccc(F)c2)N3)c1 returned ALOX12 inh 2.2µM*.
CCc1ccc(NC(=O)c2ccc(NS(=O)(=O)c3c(C)noc3C)cc2)cc1 was read as Pol beta inh 78%, Pol iota inh -26%, Pol kappa inh -7%, ALOX12 inh -10% and POLH inh -3%.
CCCN1C(=O)[C@@H]2[C@@H](CCN2C(=O)CSCC(=O)O)N(Cc2cccs2)C1=O was read as ALOX12 inh 32µM*.
CC(=O)Nc1ccc(NS(=O)(=O)c2cccc3ccccc23)cc1 was read as Pol beta inh -3%, Pol iota inh 18%, Pol kappa inh -8%, ALOX12 inh 0% and POLH inh -21%.
`COc1ccc(-n2c(COc3cccc4ccccc34)nnc2SC(C)C(=O)O)cc1` (configuration not stated) gave Pol beta inh 7%, Pol iota inh -15%, Pol kappa inh -5%, PI5P4K alpha inh -97*, ALOX12 inh inconclusive and POLH inh -12%.
`Cc1ccc(C)c(NC(=S)N/N=C2/CCCCc3ccccc32)c1` gave Pol beta inh 21%, Pol iota inh 12%, Pol kappa inh -2%, PI5P4K alpha inh 12, ALOX12 inh 50µM* and POLH inh -12%.
For CCOc1ccccc1NC(=O)Nc1nnc(N(CC)c2ccccc2)s1 the results were ALOX12 inh 0%.
`O=C(N/N=C/c1ccncc1)c1ccc(-n2cccc2)cc1` gave Pol beta inh 40µM*, Pol iota inh 79µM*, Pol kappa inh -2%, PI5P4K alpha inh -20, ALOX12 inh 0% and POLH inh -9%.

Compound activity (PubChem BioAssay)
